Hits are enriched below; roughly 8.2% of the tested compounds scored in any of these assays.
ELG1 repair inh: qHTS screen for small molecules that inhibit ELG1-dependent DNA repair in human embryonic kidney (HEK293T) cells expressing luciferase-tagged ELG1 | HEK293T ELG1-luciferase reporter, luminescence, 16 h; DNA damage induced by 5-fluorouridine | Potency, µM (titrated, usually from 46.1 µM), actives largely listed as inhibitors | 2.3% of 330,000 active; also: nearly all actives have a fitted effect of over 55% in size
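DMSO vehicle served as the neutral condition. Each well held 2,000 cells given 5-fluorouridine plus compound; after 16 hr at 37 °C/5% CO2, ONE-Glo was added and luciferase measured 30 min later.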
KB-V1 MDR tox: qHTS assay for MDR1-selective chemotherapeutics: Primary screen using the drug-selected MDR subline cells KB-V1 | KB-V1 MDR cells viability, CellTiter-Glo, 72 h | Potency, µM (series often up to 46.1 µM), actives largely listed as cytotoxic | 3.4% of 400,000 active; also: nearly all actives have a fitted effect of over 60% in size
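Following 72 h at 37 degrees C with compound, KB-V1 cell viability was read by CellTiter-Glo luminescence, medium being phenol-red-free DMEM plus 10% FBS; concentration-response parameters came from normalized, curve-fitted qHTS data.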
MCF10A rerep: A quantitative high throughput screen for small molecules that induce DNA re-replication in MCF 10a normal breast cells | MCF 10A DNA re-replication, Hoechst nuclear intensity, 48 h | Potency, µM (series often up to 46.1 µM), actives largely listed as activators | 2.9% of 350,000 active; also: nearly all actives have a fitted effect of over 50% in size
SW480 rerep: A quantitative high throughput screen for small molecules that induce DNA re-replication in SW480 colon adenocarcinoma cells. AID 624297, 2012. Potency, µM (top dose mostly 46.1 µM), actives largely listed as activators. 1.8% of 340,000 active. SW480 DNA re-replication, Hoechst DNA content imaging, 48 h; also: nearly all actives have a fitted effect of over 55% in size
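DNA re-replication was detected as more nuclei of elevated Hoechst intensity after 48 hr exposure to compound (23 nL pinned per well of 250 cells).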
KB-3-1 cytotox: qHTS assay for MDR1-selective chemotherapeutics: Primary screen using the parental adenocarcinoma cell KB-3-1. KB-3-1 viability, CellTiter-Glo ATP luminescence, 72 h. Potency, µM (top dose mostly 46.1 µM), usual class: cytotoxic. 1.4% of 400,000 active. AID 1347075, 2019; also: nearly all actives have a fitted effect of over 60% in size
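Using CellTiter-Glo luminescence, growth of non-resistant KB-3-1 adenocarcinoma cells is assessed 72 h after pin-tool compound addition at 37 °C. Normalized responses across the concentration series yield fitted curves.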
Large screens that a line does not name were inactive. Calls follow the shape of the dose curve; as a rule, active = well fitted curve in the direction sought with a large enough effect; inconclusive = small, poorly fitted or top-dose-only effect, or another doubt; inactive = no such curve, though single readings can be large; an effect the other way counts as inactive or inconclusive.

COc1ccc(-c2c(C#N)c(N)nc3c2CCc2ccccc2-3)cc1OC	ELG1 repair inh inconclusive, KB-V1 MDR tox 5.17µM, MCF10A rerep 1.64µM, SW480 rerep inconclusive, KB-3-1 cytotox 5.8µM
CCN(CC(=O)NCc1cccs1)C(=O)c1ccc(S(=O)(=O)Nc2cccc(C)c2C)cc1	none (no result: KB-V1 MDR tox, KB-3-1 cytotox)
O=C(c1ccc(Cl)cc1)C1CCN(C(=O)NC2CCCCC2)CC1	ELG1 repair inh inconclusive, KB-V1 MDR tox 2.3µM
COc1cc(Cn2c3ccc(NC(=O)CCc4ccccc4)cc3c(=O)n2C)ccc1F	KB-V1 MDR tox 5.8µM, KB-3-1 cytotox 9.2µM (no result: ELG1 repair inh, MCF10A rerep, SW480 rerep)
COc1cccc2sc3cc(C#CC4(O)CCCCC4)ccc3c(=O)c12	ELG1 repair inh inconclusive, MCF10A rerep inconclusive
N=C(N)n1cccn1	none (no result: ELG1 repair inh, KB-V1 MDR tox, KB-3-1 cytotox)
Cc1cc[n+](C(C)C(=O)c2ccc(-c3ccccc3)cc2)cc1 (stereo unspecified)	ELG1 repair inh 2.1µM, KB-3-1 cytotox inconclusive
Cc1nn(Cc2ccc(C(=O)Nc3ccccc3C(F)(F)F)o2)c(C)c1Br	ELG1 repair inh inconclusive, MCF10A rerep inconclusive, KB-3-1 cytotox inconclusive
Cc1nc(Nc2ccc(C(=O)O)cc2)nc(Nc2ccc(C(=O)O)cc2)c1[N+](=O)[O-]	none
N#Cc1c(NC(=O)c2ccccc2)sc2c1CCC2	ELG1 repair inh inconclusive, KB-V1 MDR tox 4.61µM, MCF10A rerep inconclusive, SW480 rerep 10µM, KB-3-1 cytotox 16.4µM
CC(C)CC1NC(=S)N(C2CCCCC2)C1=O (stereo unspecified)	MCF10A rerep 16µM, SW480 rerep inconclusive
O=c1cc(CCl)nc2sc3ccccc3n12	MCF10A rerep inconclusive, SW480 rerep inconclusive, KB-3-1 cytotox inconclusive
COc1ccc(NC(=S)NNC(=O)c2ccccc2OC(F)F)cc1	MCF10A rerep inconclusive, SW480 rerep 0.58µM
CCOC(=O)Cn1nnnc1C(C(C)C)N(Cc1cccs1)Cc1cc2cc(C)ccc2[nH]c1=O (stereo unspecified)	ELG1 repair inh inconclusive, KB-V1 MDR tox 11µM, MCF10A rerep inconclusive, KB-3-1 cytotox inconclusive
Cc1ccc(NC(=O)c2ccc3c(c2)C(=O)N(c2ccccc2C)C3=O)nc1	none
COc1ccc(-c2noc(CCCC(=O)N3CCN(c4cc(C)ccc4C)CC3)n2)cc1	ELG1 repair inh inconclusive, MCF10A rerep 13µM
Cc1ccc(NC(=O)C(Cc2ccccc2)N2C(=O)C3C4CCC(C4)C3C2=O)cc1Cl (stereo unspecified)	ELG1 repair inh 18µM, KB-V1 MDR tox inconclusive, MCF10A rerep inconclusive, SW480 rerep inconclusive, KB-3-1 cytotox inconclusive
CCCc1cc(=O)n2nc(N3CCC(C(=O)NCc4ccco4)CC3)sc2n1	KB-V1 MDR tox inconclusive
CCCNc1ccc(C(=O)OCC)cc1[N+](=O)[O-]	ELG1 repair inh inconclusive, KB-V1 MDR tox 13µM, KB-3-1 cytotox 16µM
CCCCn1nc(C(=O)Nc2ccccc2N2CCCC2)c2ccccc2c1=O	ELG1 repair inh inconclusive, KB-V1 MDR tox 3.7µM, MCF10A rerep inconclusive
CCOC(=O)CNC(=S)N(Cc1cccs1)C1CCCCC1	KB-V1 MDR tox 7.3µM
Cc1nc2ccccc2c(=O)n1NC(=O)c1c(O)c2c(n(CC(C)C)c1=O)CCCC2	KB-V1 MDR tox inconclusive, MCF10A rerep inconclusive, SW480 rerep inconclusive, KB-3-1 cytotox inconclusive
O=C(Nc1cc(Cl)ccc1Cl)P(=O)(O)c1ccccc1	none (no result: ELG1 repair inh)
CC(=O)Nc1cccc(C(=O)NC2CCCc3c2cnn3-c2ccc(C(C)(C)C)cc2)c1 (stereo unspecified)	ELG1 repair inh 8.2µM, MCF10A rerep inconclusive, SW480 rerep inconclusive
CCOC(=O)/C(=C/C=C/c1ccccc1)NC(=O)c1ccccc1	none
O=C(NC(=S)Nc1ccccc1N1CCCCC1)c1ccc(F)cc1Cl	KB-V1 MDR tox inconclusive, KB-3-1 cytotox inconclusive
O=C(CN1CCCC1)N/N=C/c1c(O)ccc2ccccc12	ELG1 repair inh 5.2µM, MCF10A rerep inconclusive, KB-3-1 cytotox inconclusive
NC(=O)c1ccsc1NC(=O)COC(=O)Cc1ccsc1	none
O=C(NCc1cccnc1)c1ccc(Cl)c(Cl)c1	none
COC(=O)c1cc2c(ccn2-c2ccc(F)cc2)n1Cc1cccc(OC)c1	KB-V1 MDR tox 13µM, MCF10A rerep inconclusive, SW480 rerep inconclusive
COC(=O)c1sc(S(=O)(=O)N2CCN(c3ccccc3)CC2)c(C(=O)OC)c1C	KB-V1 MDR tox 8.2µM
CCNc1nc(NCC)nc(SCCOC(=O)Nc2ccc(Cl)cc2Cl)n1	ELG1 repair inh inconclusive, MCF10A rerep 18µM
O=C(Nc1ccc(F)cc1)c1ccc(S(=O)(=O)N2CCOCC2)o1	ELG1 repair inh 16µM
Cc1ccc(OCCCCN2CCc3ccccc3C2)cc1	MCF10A rerep 15µM, KB-3-1 cytotox inconclusive
CCN(C(=O)c1cc(Cl)ccc1Cl)C1CCS(=O)(=O)C1 (stereo unspecified)	KB-V1 MDR tox 18µM
CCCNC(=O)c1cc(C2CCCN(C(=O)C3CC3)C2)on1 (stereo unspecified)	none (no result: ELG1 repair inh, MCF10A rerep, SW480 rerep)
O=C1C2C3c4ccccc4C(c4ccccc43)C2c2nc3ccccc3n21 (stereo unspecified)	ELG1 repair inh 16.4µM, MCF10A rerep inconclusive
Cn1c2ccccc2c2cc(/C=N/NC(=O)c3ccc(O)cc3O)ccc21	ELG1 repair inh inconclusive, SW480 rerep inconclusive, KB-3-1 cytotox inconclusive
CCOC(=O)c1cc2c(ccn2C)n1CC(=O)N(Cc1ccccc1)c1ccc(F)cc1	KB-V1 MDR tox inconclusive, MCF10A rerep inconclusive
COc1ccc(OC)c(/C=C2\N=C(c3ccccc3)OC2=O)c1	ELG1 repair inh inconclusive
Cc1cccc(C(=O)Nc2ccc(C(=O)OCc3cc(=O)n4nc(C5CC5)sc4n3)cc2)c1	none (no result: ELG1 repair inh, MCF10A rerep, SW480 rerep)
CCn1ncc(C2=NOC(C(=O)Nc3cccc(C(C)=O)c3)C2)c1C (stereo unspecified)	KB-V1 MDR tox 18.4µM, KB-3-1 cytotox inconclusive
COc1cccc(NC(=O)Nc2cc(Cl)ccc2C)c1	KB-V1 MDR tox inconclusive
Cc1cc(-c2ccccc2)n2nc(-c3cccc(Br)c3)cc2n1	none (no result: ELG1 repair inh, MCF10A rerep, SW480 rerep)
CCN(CC)c1ccc(/C=C(\C#N)C(N)=O)cc1	ELG1 repair inh inconclusive
Nc1ccccc1/C=C/c1ccnc2ccccc12	KB-3-1 cytotox inconclusive (no result: ELG1 repair inh, MCF10A rerep, SW480 rerep)
Cc1ccc(CN2CC34C=CC(O3)C(C(=O)NCc3ccco3)C4C2=O)cc1 (stereo unspecified)	KB-V1 MDR tox 18µM

Screening data from PubChem.
